The record followed here is PubChem BioAssay (NCI).

Some test systems named below: DU-145 prostate; K-562 leukemia; MALME-3M melanoma; MDA-MB-231 breast; RXF 393 renal; SF-268 CNS; SF-295 CNS; SF-539 CNS; UACC-257 melanoma; M14 melanoma.
Assay in all cases: NCI-60 one-dose screen, 48 h (100 = growth as untreated, 0 = no growth, -100 = all killed)
What all share (settings): 10 µM unless noted

The structures appear in SMILES notation. About 83,000 compounds went through this panel and 20% of them were active in at least one assay; those are over-represented in the sample as a whole.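 Cells were grown in 96-well plates and exposed to the test compound at a single concentration for 48 hours; results are reported as percent growth, with values below 10 considered active.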 Unmarked numbers belong to inactive results. Activity calls are given as the source filed them.

Regarding `Cn1c(-c2c(N)n(Cc3ccc(C(F)(F)F)cc3)c3nc(C#N)c(C#N)nc23)nc2ccccc21`, the growth is -4.79% (active) in the test on DU-145 prostate; -30.7% (active) with K-562 leukemia; -23.9% (active) in the test on MALME-3M melanoma; -13.2% (active) in the test with MDA-MB-231 breast; 4.46% (active) in the test with RXF 393 renal; 43.3% in the test with SF-268 CNS. Besides, the growth in the test on SF-295 CNS was -27.5% (active); with SF-539 CNS it was 8.23% (active); in the test on UACC-257 melanoma, 6.78% (active); in the test on M14 melanoma, 16.2%.
Regarding `COc1ccc(NC(=O)c2nc(-c3cc(OC)c(OC)c(OC)c3)n(-c3cccc4ccccc34)n2)cc1OC`, the growth is 70.4% in the test with DU-145 prostate; 35.4% in the test on K-562 leukemia; 52.8% in the test on MALME-3M melanoma; 27% in the test on MDA-MB-231 breast; 66.1% in the test on RXF 393 renal; 58.6% in the test with SF-268 CNS. Moreover, the growth in the test on SF-295 CNS is 52.6%; in the test on SF-539 CNS it was 35%; in the test on UACC-257 melanoma, 57.5%; with M14 melanoma, 48%.
Regarding `CN1CCN(CC(=O)Nc2nc(-c3cccc(NS(=O)(=O)c4cccc5c(N(C)C)cccc45)c3)cs2)CC1`, the growth was 81.3% in the test on DU-145 prostate; 9.93% (active) with K-562 leukemia; 84% with MALME-3M melanoma; 50.3% in the test on MDA-MB-231 breast; 70.4% with RXF 393 renal; 76.9% with SF-268 CNS. Also, the growth with SF-295 CNS is 62.1%; in the test with SF-539 CNS, 75.6%; in the test with UACC-257 melanoma it was 91.2%; in the test with M14 melanoma, 102%.
On to `COc1ccc(-c2nc(SCCC(C)C)nc(N/N=C\c3cccc([N+](=O)[O-])c3)c2C#N)cc1`, for which the growth in the test with DU-145 prostate was 34.1%; with K-562 leukemia it was 56.8%; in the test on MALME-3M melanoma, 50%; in the test with MDA-MB-231 breast, 23.4%; in the test with RXF 393 renal, 28%; with SF-268 CNS, 25.1%. Besides, the growth is 32.1% in the test with SF-295 CNS, 27.5% in the test on SF-539 CNS, 81% in the test on UACC-257 melanoma and 61.3% in the test on M14 melanoma.
In the case of `COc1cc(N=Nc2cc(Cc3ccc(N(C)C)cc3)c(N)cc2N(C)C)c2ncccc2c1`, the growth was -48.7% (active) in the test on DU-145 prostate; -36.8% (active) in the test on K-562 leukemia; -17.6% (active) in the test on MALME-3M melanoma; -45.1% (active) with MDA-MB-231 breast; -79.7% (active) in the test with RXF 393 renal; 17.3% in the test on SF-268 CNS. Also, the growth in the test on SF-295 CNS was 11.8%; with SF-539 CNS, -85.8% (active); with UACC-257 melanoma, -33% (active); with M14 melanoma, -15.7% (active).
As for `CCOc1ccccc1-n1c(CN2CCN(C(=O)COc3ccc(CNCCCCCCN4C5CCCC4CC(OC(=O)Nc4cc(C)ccc4OC)C5)cc3)CC2)nc2ccccc2c1=O` (stereo not given), the growth in the test with DU-145 prostate is -98.5% (active); with K-562 leukemia it was -56.9% (active); with MALME-3M melanoma it was -84.9% (active); with MDA-MB-231 breast, -91.1% (active); in the test with RXF 393 renal, -76.8% (active); in the test with SF-268 CNS it was -77.1% (active). Also, the growth in the test on SF-295 CNS was -92.6% (active); in the test on SF-539 CNS it was -92.8% (active); with UACC-257 melanoma, -95.6% (active); in the test with M14 melanoma, -77.6% (active).
Consider `O=c1[nH][n+](-c2ccc(Cl)cc2)no1`, for which the growth with DU-145 prostate was 59.7%; in the test with K-562 leukemia, 10.4%; in the test on MALME-3M melanoma, 84.7%; in the test on MDA-MB-231 breast it was 70.7%; in the test with RXF 393 renal, 121%; with SF-268 CNS, 47.7%. In addition, the growth with SF-295 CNS is 34.5%; with SF-539 CNS, 66.7%; with UACC-257 melanoma, 64.9%; in the test on M14 melanoma, 81.5%.
Consider `COc1ccc(C(=NN=C(N)N)c2ccc(OC)cc2)cc1`, for which the growth was 52.8% in the test on DU-145 prostate; 19.9% in the test on K-562 leukemia; 69.4% in the test on MALME-3M melanoma; 48.4% in the test with MDA-MB-231 breast; -2.81% (active) with RXF 393 renal; 47.1% with SF-268 CNS. The growth is 48.5% in the test on SF-295 CNS, 57.7% with SF-539 CNS, 43.6% with UACC-257 melanoma and 18.3% with M14 melanoma.
Take `CC(C)(C)CC(C)(C)Nc1c(-c2ccncc2)nc2cnccn12`: the growth in the test on DU-145 prostate is 106%; with K-562 leukemia, 98.4%; in the test with MALME-3M melanoma, 110%; in the test with MDA-MB-231 breast, 95%; with RXF 393 renal it was 93.8%; in the test on SF-268 CNS, 98.6%. In addition, the growth with SF-295 CNS was 101%; with SF-539 CNS it was 93.8%; in the test on UACC-257 melanoma, 103%; in the test with M14 melanoma, 100%.
Consider `N#CC1=C(NC=O)Oc2c(ccc3ccccc23)C1c1ccccc1` (stereo not given), for which the growth with DU-145 prostate was 41.3%; with K-562 leukemia it was 15.1%; in the test with MALME-3M melanoma, 66.8%; in the test with MDA-MB-231 breast it was 31.9%; with RXF 393 renal it was 25.5%; in the test with SF-268 CNS, 41.3%. Besides, the growth with SF-295 CNS is 29.3%; in the test on SF-539 CNS it was 8.89% (active); in the test on UACC-257 melanoma, 41.5%; in the test on M14 melanoma, 10.2%.
Turning to `N#Cc1c(N)nc(NCCO)nc1-c1ccc(F)cc1`, the growth was 113% with DU-145 prostate; 91.4% with K-562 leukemia; 108% in the test with MALME-3M melanoma; 104% with MDA-MB-231 breast; 93.5% in the test on RXF 393 renal; 103% in the test on SF-268 CNS. Also, the growth in the test with SF-295 CNS was 99.1%; in the test with SF-539 CNS, 98.6%; in the test with UACC-257 melanoma, 90.6%; in the test on M14 melanoma, 105%.
